# Bioassay records from PubChem.
# A selection: hits, their analogues and other compounds. The true share with any hit is near 5.1%.
# RAM network inh: blocks the yeast RAM network | inhibition, % at 50 µM | 190,000 compounds, 1.8% hits | AID 868 | S. cerevisiae dse1pr::URA3 reporter, 5-FOA growth OD615, 2 d; analog-sensitive cbk1-as2 kinase mutant strain;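 active means inhibition above a set limit, 3 SD over mean compound inhibition, cut at about 8.4% in these data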;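 further: 0% = DMSO-only wells with no growth and 100% = 10 µM 1-NA-PP1 full growth; inhibition rescues growth on 5-FOA so higher OD means more RAM inhibition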
# KCC2 mod: KCC2 (human) Cl- transport modulation; Q9H2X9; KCC2 cells, thallium flux FluoZin-2 fluorescence; B-score of Tl+ flux slope (higher = more flux/activation; lower = inhibition) at 10 µM; 190,000 compounds, 2.2% hits; AID 1456;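 active means thallium flux slope and its plate-corrected score both differing from the plate sample mean at a set confidence after two filtering rounds, in either direction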;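 further: slope of fluorescence scaled to starting intensity during 10 to 20 s after thallium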
# Target sequence (Q9H2X9 whole entry, looked up): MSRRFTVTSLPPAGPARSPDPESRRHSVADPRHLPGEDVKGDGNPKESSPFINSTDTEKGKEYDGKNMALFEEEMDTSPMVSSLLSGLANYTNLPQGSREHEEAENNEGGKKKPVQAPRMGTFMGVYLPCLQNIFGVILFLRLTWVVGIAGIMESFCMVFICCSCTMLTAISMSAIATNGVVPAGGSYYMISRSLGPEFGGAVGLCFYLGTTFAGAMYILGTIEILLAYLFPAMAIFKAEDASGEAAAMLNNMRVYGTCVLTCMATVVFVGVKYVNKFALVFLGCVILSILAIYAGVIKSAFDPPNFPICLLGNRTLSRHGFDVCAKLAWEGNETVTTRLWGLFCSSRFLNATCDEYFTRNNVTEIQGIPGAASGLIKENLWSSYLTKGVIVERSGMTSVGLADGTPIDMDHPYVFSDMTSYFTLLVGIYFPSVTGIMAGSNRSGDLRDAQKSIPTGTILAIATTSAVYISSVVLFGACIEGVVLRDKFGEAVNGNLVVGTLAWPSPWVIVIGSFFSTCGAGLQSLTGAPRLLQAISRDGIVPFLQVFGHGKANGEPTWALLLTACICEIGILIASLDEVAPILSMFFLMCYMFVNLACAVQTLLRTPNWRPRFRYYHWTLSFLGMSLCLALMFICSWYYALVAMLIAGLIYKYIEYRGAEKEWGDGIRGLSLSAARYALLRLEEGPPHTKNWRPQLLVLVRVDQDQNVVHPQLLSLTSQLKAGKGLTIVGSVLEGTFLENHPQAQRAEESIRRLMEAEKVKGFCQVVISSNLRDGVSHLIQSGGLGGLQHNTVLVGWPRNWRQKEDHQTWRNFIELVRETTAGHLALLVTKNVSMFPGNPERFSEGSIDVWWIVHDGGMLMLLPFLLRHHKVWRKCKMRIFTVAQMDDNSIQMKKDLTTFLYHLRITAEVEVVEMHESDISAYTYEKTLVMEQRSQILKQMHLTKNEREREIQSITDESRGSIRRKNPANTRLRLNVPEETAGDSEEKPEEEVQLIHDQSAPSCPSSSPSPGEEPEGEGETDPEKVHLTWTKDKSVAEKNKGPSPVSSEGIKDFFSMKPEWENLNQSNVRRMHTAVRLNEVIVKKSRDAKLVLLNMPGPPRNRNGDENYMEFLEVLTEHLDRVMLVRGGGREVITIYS
# S1P4 agonist: agonists of human S1P4 receptor. O95977. S1P4-expressing cell line, agonist reporter assay. activation, % at 4.98 µM. 220,000 compounds, 0.35% hits; in the data active means activation above about 11%;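 further: 0% = DMSO vehicle and 100% = reference agonist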
# S1P3 antagonist: blocks the human S1P3 receptor; Q99500; CHO S1P3 NFAT-BLA reporter, FRET fluorescence, antagonist mode; inhibition, % at 4.98 µM; 170,000 compounds, 0.27% hits; AID 485;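 active means inhibition above the plate cutoff, the mean inhibition of test wells on that plate plus 3 SD, cut at about 28% in these data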;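 further: cells challenged with S1P at its EC80 of 0.8 µM; blue over green emission ratio from cleaved BLA substrate after 4 h stimulation; 0% = S1P-stimulated wells and 100% = unstimulated DMSO-only wells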
# ROMK mod: human ROMK K+ channel modulation, primary screen; P48048; Tet-inducible ROMK, thallium flux fluorescence; actives lie on both sides; B-score at 10 µM; 130,000 compounds, 2% hits; AID 1918;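 active means signal ratio slope over the read window, or its plate-corrected B-score, at least 3 SD from the plate mean, either direction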;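 further: B-score of the F/F0 ratio slope over 7 to 12 s after thallium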
# S1P4 antagonist: blocks the human S1P4 receptor | O95977 | S1P4-expressing cells, antagonist mode, reporter read-out | inhibition, % at 4.98 µM | 220,000 compounds, 0.26% hits; in the data active means inhibition above about 29%;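 further: 0% = wells stimulated with agonist and 100% = vehicle wells without agonist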
# ROMK hit retest: retested hit modulating human ROMK potassium channel; shares compounds with ROMK mod; ROMK thallium flux, fluorescence ratio; stronger effect = lower value; normalized thallium flux (F/F0 slope) at 10 µM; 3,000 compounds, 54% hits; AID 1917;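 active means Flux at 10 µM at least 3 SD below or above vehicle control mean in one or both replicates; inconclusive means no clear call, values can overlap the other calls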
# Numbers without * were called inactive; ? = inconclusive; . = not tested or not shown.
SMILES,RAM network inh,KCC2 mod,S1P4 agonist,S1P3 antagonist,ROMK mod,S1P4 antagonist,ROMK hit retest
CN(C)c1ccc(N=C/C=C2/N(C)c3ccccc3C2(C)C)cc1,0.8,0.264,0.1,-20.1,.,-10.7,0.0538*
CCCCN(C)CCC(=O)Nc1ccc(F)c(F)c1,0.4,0.556,-0.6,-5.5,.,-6.2,.
Cc1cc(NCC(c2ccccc2)c2ccccc2)n2ncnc2n1,1.4,-1.18,-0.4,-21.1,-1.25,21.2,.
CC(C)CCn1c(Sc2nc3ccccc3o2)nc2c1c(=O)[nH]c(=O)n2C,1.2,-0.818,0.7,-14.2,-0.62,-0.9,.
O=C(NC(=S)Nc1cccc2cccnc12)c1ccccc1,3.7,.,-0.3,.,.,-10.9,.
Cc1noc(C)c1COC(=O)CCOc1ccccc1,-1.4,-0.706,-0.2,15.0,-0.0333,-7.8,.
NC(=O)C1CCN(CC(=O)c2c[nH]c3ccc(F)cc23)CC1,0.2,1.01,2.8,5.0,.,1.1,.
COc1ccc([C@H]2[C@H](C(=O)OC(C)(C)C)N3N=Cc4ccccc4C3C23C(=O)c2ccccc2C3=O)c(OC)c1 (stereo not given in full),9.3*,-3.6,-0.7,14.2,.,-2.5,0.0602*
Cc1nc2ccc(NC(=O)c3ccc(S(=O)(=O)N4CCOCC4)cc3)cc2s1,3.1,.,0.5,.,3.19*,-9.9,0.0774
Cc1ccc(NC(=O)COC(=O)c2cc(Cl)ccc2[N+](=O)[O-])c(C)c1,3.6,-0.0291,1.5,-22.0,0.00324,-4.3,.
CC(=O)/C=C(\C)Nc1ccccc1O,.,-0.482,-1.2,-0.1,.,-20.9,.
COc1cc(OC)nc(/N=C/NO)n1,.,-0.529,-0.7,-6.4,.,-1.9,.
Cc1ccc(C)c(Nc2nc3nonc3nc2N2CCOCC2)c1,2.7,-0.443,-1.9,.,-3.51*,12.0,?
CN1CCN(S(=O)(=O)c2ccc(-c3ccc(S(=O)(=O)N4CCN(C)CC4)cc3)cc2)CC1,.,.,.,-12.6,.,.,.
COc1ccc(C(=O)NN2CC(O)=C(c3nc4ccccc4n3C)C2=N)cc1OC,-0.2,0.58,1.1,4.5,-0.0556,-9.9,.
Cc1cc(/C=C(\C#N)C(=O)OCC(=O)NC(=O)NC(C)(C)C)c(C)n1CCC(C)C,-0.8,-0.184,2.4,.,0.195,-13.3,.
COc1ccc(OCc2nnc(SCc3ccc(C(=O)O)cc3)o2)cc1,6.2,0.301,1.6,-6.2,0.489,-12.5,.
O=C1C2CC=CCC2C(=O)N1c1ccc(N2CCN(c3ccccn3)CC2)c([N+](=O)[O-])c1 (stereo not given),2.9,1.13,0.9,10.5,-0.749,1.1,.
Cc1[nH]n2c(=O)c3c(nc2c1-c1ccccc1)CCC3,1.0,-0.543,1.6,-20.0,.,-13.0,.
CC(C)(C)OC(=O)N/N=C\C=C\c1ccc2c(c1)OCO2,2.8,-0.415,0.1,-5.7,0.642,-22.2,.
CCCCC(=O)N/N=C/c1ccc(-c2ccc([N+](=O)[O-])cc2)o1,0.6,-1.06,2.0,17.7,-0.963,-0.4,.
CCOC(=O)CSc1nnc(COc2cccc(C)c2)o1,0.8,.,1.4,-11.1,-0.00744,1.0,.
CCOCCCNC(=O)/C(C#N)=C/c1cc(OC)c(O)c([N+](=O)[O-])c1,0.8,-0.736,0.3,-0.3,3.02*,-20.5,0.0837
CCOC(=O)c1c(CSC(=N)N)n(-c2ccccc2)c2cc(Br)c(OC(C)=O)cc12,.,-0.00336,0.0,-5.6,.,25.6,0.058*
N=C1/C(=C\c2ccc(-c3cc(Cl)cc(Cl)c3)o2)C(=O)N=C2SC=C(c3ccccc3)N12,2.8,1.55,0.4,-33.0,.,-1.0,.
SMILES,RAM network inh,KCC2 mod,S1P4 agonist,S1P3 antagonist,ROMK mod,S1P4 antagonist,ROMK hit retest
COc1ccc(-c2nnc(SC(C)C(=O)NNC(=O)c3ccc(C)cc3)o2)cc1 (stereo not given),0.1,-0.656,-0.8,-10.9,1.2,-15.2,.
CC(C)Cn1cc(C(=O)NC2CCN(Cc3ccccc3)CC2)c2c3ccccc3n(C)c2c1=O,2.8,.,0.8,.,-2.16*,2.9,0.0683*
CCCCCn1c(=N)n(CC(O)COc2ccccc2OC)c2ccccc21 (stereo not given),0.1,0.408,-0.2,-6.1,.,11.6,0.0475*
CC1CCCC(C)N1C(=O)CSc1nnnn1-c1cccc2c1CCCC2 (stereo not given),3.6,-1.22,-0.1,.,.,14.4,.
CCOC(=O)Cn1nnnc1C(CC)N(Cc1cccs1)Cc1cc2cc(C)ccc2[nH]c1=O (stereo not given),3.0,-0.249,0.3,-35.4,-3.97*,-19.9,0.0722
Cc1cc(NC(=O)CN2C(=O)/C(=C/c3cccc(Br)c3)SC2=S)no1,6.3,0.394,0.7,-5.6,-4.22*,4.9,0.0809
C=CCc1cccc2cc(C(=O)NNC(=O)CC#N)c(=O)oc12,.,0.0391,0.0,-5.4,0.302,5.1,.
C/C(=N\NC(=O)COc1ccc(C)cc1[N+](=O)[O-])c1cccs1,2.2,-1.22,-0.7,-7.0,-2.6*,18.8,0.081
CN1CCN(c2ccc([N+](=O)[O-])cc2/C=N/NC(=O)c2cccc([N+](=O)[O-])c2)CC1,0.1,-0.749,1.7,3.0,-2.26*,-11.1,0.0585*
COc1ccc(NS(=O)(=O)c2ccc(N3CCCC3=O)cc2)cn1,0.1,0.055,0.8,-1.7,2.32*,-38.3,0.0813
COc1cc(C(=O)N/N=C/c2sccc2C)cc(OC)c1OC,-1.6,-0.0996,0.9,26.4,5.09*,20.4,?
NC(=O)[C@@H]1CCOc2c(I)cc([N+](=O)[O-])cc2C(=O)N[C@@H](CO)C(=O)NCC(=O)N1,1.3,0.613,0.7,0.0,-0.116,15.5,.
COc1ccc(Cn2nnnc2C(c2ccc(F)cc2)N2CCN(C3CCCC3)CC2)cc1 (stereo not given),-0.9,.,3.2,4.4,-4.25*,11.8,0.0532*
Clc1ccc(CN2CCC(c3nc4ccc(Cl)cc4[nH]3)CC2)cc1,0.1,.,-0.5,.,.,-0.9,0.0632*
O=C(COC(=O)c1cnccn1)NCc1ccc2c(c1)OCO2,0.6,-0.339,2.7,4.0,1.13,-19.5,.
CCN(CC)S(=O)(=O)c1cccc(-c2nnc(SCC(=O)c3cc(C)n(C)c3C)o2)c1,3.5,.,3.2,2.2,-0.63,-4.3,.
C=CSc1sc(Cl)c(N2CCOCC2)c1[N+](=O)[O-],-0.6,-0.299,0.6,6.9,0.0243,5.4,.
